# About 2,100 (0.66%) of roughly 320,000 compounds were called active. About 53% were inconclusive and are not listed. This is one part of a sample in which actives are shown more often than they occur. Calls follow the shape of the dose curve; as a rule, active = well fitted inhibition curve with a large enough effect in the signal ratio, with a control signal flat (not every such curve was filed as active); inconclusive = small, poorly fitted or top-dose-only effect, or effect the other way, or a change in a side signal; inactive = flat fitted curve, though single readings scatter; the % refers to the signal ratio.
# Experiment: qHTS Assay for Lipid Storage Modulators in Drosophila S3 Cells;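 as to cell number change: cells counted by Cell Tracker Red CMTPX staining in the red channel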; as to lipid storage change, negative = inhibition: % is scaled to controls: 0 for no effect and ±100 for the full control effect
# Conditions: BODIPY lipid droplet fluorescence, 18-24 h, cells fed with added oleic acid; cell number change: measured here: cell count max response; series mostly up to 46.1 µM
# Method in brief: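 Drosophila S3 cells loaded with oleic acid (400 uM, as added) and compounds at several concentrations; lipid droplets imaged by 488-nm laser-scanning cytometry, 500–530 nm intensity and object ratio to cell channel. Percent activity normalized to 20 uM Triacsin C.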
# Potency is read from the fitted curve at half-maximal effect.
SMILES,Potency,cell number change [%],"lipid storage change, negative = inhibition"
CC(C)(C)CC(=O)Nc1nnc(C(F)(F)F)s1,inactive,0.161,–
Cc1ccc(NC(=O)Cn2c(=O)n(CCC(=O)NC3CCN(Cc4ccccc4)CC3)c(=O)c3ccccc32)cc1,inactive,3.62,–
O=C(CCc1nnc(C2(c3ccc(Cl)cc3)CCC2)o1)NC1CC1,inactive,6.23,–
CC1=NN(Cc2cc(C(C)(C)C)c(O)c(C(C)(C)C)c2)C(=O)C1,16.4 µM (active),-27.5,–
COC(=O)c1ccc(CSc2nc3ccc(S(=O)(=O)N4CCOCC4)cc3[nH]2)cc1,inactive,1.16,–
O=C(c1ccc(NS(=O)(=O)c2cccc([N+](=O)[O-])c2)cc1)N1CCN(C(=O)c2ccco2)CC1,9.2 µM (active),1.34,–
CC(=O)Nc1ccc(Nc2nnc(-c3ccc(O)cc3)c3ccccc23)cc1,inactive,9.07,–
COc1ccc(C2C(C(=O)NCc3ccccn3)c3ccccc3C(=O)N2C)cc1OC (stereo not given),inactive,–,–
Cc1cc(O)ccc1NS(=O)(=O)c1ccc2c3c(cccc13)C(=O)N2,0.366 µM (active),-0.855,–
Cc1ccc(C(=O)N/C(=C\c2cccs2)C(=O)NCc2cccnc2)cc1,inactive,10.4,–
O=S(=O)(c1ccc(Oc2ccc(Br)cc2)cc1)N1CCOCC1,13 µM (active),-10,–
CN(CCOc1ccccc1Cl)Cc1ccccc1,23.1 µM (active),-8.5,–
Cc1ccc(Cn2nnc3c(=O)[nH]c(C4CCN(S(=O)(=O)c5ccc(F)cc5)CC4)nc32)cc1,inactive,8.95,–
CCc1ccccc1Nc1nn2c(=O)c3ccc(C(=O)NCc4cccs4)cc3nc2s1,inactive,-9.06,–
Oc1ccc(C[C@H]2CNCCN2CC2(c3ccccc3)CC2)cc1,inactive,19.8,–
Cc1ccc(Cc2cnc(NC(=O)c3cccs3)s2)cc1,inactive,-12.1,–
Cc1cc(NC(=O)COC(=O)CSc2nc3cc(Cl)ccc3n2Cc2ccccc2)no1,inactive,-15.1,–
O=C(CN1C(=O)c2ccccc2C1=O)OCCOCCN=C1NS(=O)(=O)c2ccccc21,inactive,10.2,–
O=C(CN1CCCCCC1)Nc1ccc([N+](=O)[O-])cc1Cl,inactive,-17.1,–
Cc1ccc(NC(=O)c2c(F)cccc2Cl)cc1NS(C)(=O)=O,inactive,5.84,–
COc1ccc(CCNC(=O)COc2ccc(S(=O)(=O)N3CCOCC3)cc2)cc1,inactive,–,–
O=C(O)CCn1c2ccccc2c2nc3ccccc3nc21,inactive,-11.8,–
Cc1cc(C)n(-c2nnc(C)n2/N=C/c2ccccc2F)n1,inactive,19.1,–

SMILES,Potency,cell number change [%],"lipid storage change, negative = inhibition"
NC(=O)c1nsc(C(=O)N(Cc2ccco2)C(C(=O)NCc2ccc(F)cc2)c2ccc(O)cc2)c1N (stereo not given),inactive,–,–
CCn1c(=O)cc(OCC(=O)Nc2ccc(C)cn2)c2ccccc21,inactive,8,–
c1ccc(OCc2nc3c4c(ncn3n2)-c2ccccc2CC42CCCC2)cc1,inactive,-10.9,–
CCc1c(C)nc(N)n2c(SCC(=O)N3CCN(c4ccccc4F)CC3)nnc12,inactive,-1.8,–
C=CCn1c(SCc2ccc3c(c2)OCO3)nc2scc(-c3ccco3)c2c1=O,inactive,-2.61,–
O=C1Nc2cc(C(=O)N3CCc4ccccc4C3)ccc2S/C1=C\c1ccccc1,0.651 µM (active),17.1,–
CN(C(=O)CCCN1CCCC1=O)C1CCCN(Cc2ccccc2F)C1 (stereo not given),inactive,6.08,–
CC(C)(C)c1cc(C(=O)NNc2cc(C(F)(F)F)ccc2Cl)n(Cc2ccccc2)n1,25.9 µM (active),-27.1,–
COc1ccc(-c2nc(CS(=O)CC(=O)NC3CCCCCC3)c(C)o2)cc1 (stereo not given),inactive,–,–
Cc1ccc(P(=O)(OCCN2CCOCC2)C(C)(C)C)o1 (stereo not given),inactive,-0.698,–
CC(C)(C)c1ccc(/C=C/C(=O)N2CCOCC2)cc1,inactive,-2.69,–
O=C1Nc2ncccc2OC1CCCl (stereo not given),inactive,11.9,–
Cc1ccn(CC(=O)N2CCCC(N3CCN(c4cccc(Cl)c4)CC3)C2)n1 (stereo not given),inactive,14.6,–
CCOCCCn1c(SCC(=O)NC(C)(C)C)nc2ccccc2c1=O,inactive,-4.14,–
O=C(COC(=O)COc1ccc(Nc2ccccc2)cc1)NCc1ccco1,inactive,8.25,–
COc1ccc(/C=N/Nc2cc(C)nc(N3CCOCC3)n2)c(OC)c1,inactive,-6.43,–
CCC1(C)CC(CC(=O)O)(c2ccccc2OC)CCO1 (stereo not given),29.1 µM (active),-13.5,–
Fc1cnc(N2CCOCC2)nc1N1CCc2ccccc21,inactive,-10.6,–
CC(NC(=O)c1ccccc1NC(=O)CN1CCN(c2ccccc2O)CC1)c1ccccc1 (stereo not given),8.2 µM (active),14.4,–
N#Cc1nc(COc2ccc(Br)cc2)oc1N1CCCCCC1,–,7.38,17.2% [at 9.22 µM] (inactive)
N#Cc1c(-c2ccco2)cc(-c2ccccc2)[nH]c1=O,inactive,–,–
O=C(Oc1ccccc1/C=C\C(=O)c1cc2ccccc2o1)c1ccccc1,14.6 µM (active),–,–
Cc1cc(NS(=O)(=O)c2ccc(NC(=O)CCCC(=O)O)cc2)nc(C)n1,inactive,-5.64,–

SMILES,Potency,cell number change [%],"lipid storage change, negative = inhibition"
Cc1ccsc1C(=O)OCC(=O)NCCNC(=O)COC(=O)c1sccc1C,–,12.8,-4.96% [at 0.0737 µM] (inactive)
O=S(=O)(Nc1ccc(-c2nc3ccccc3o2)cc1)c1ccccc1,inactive,-16.6,–
CC(C)NC(=O)CN(C)S(=O)(=O)c1ccc(F)cc1,inactive,0.117,–
COc1ccccc1NC(=S)NCc1ccc(S(N)(=O)=O)cc1,inactive,6.14,–
Cc1cccc(NC(=O)Nc2ccccc2)n1,inactive,-19.9,–
CC(C)c1ccc(CNCCCSc2ncccn2)cc1,inactive,-5.03,–
COc1cccc2cc(C(=O)NCCc3ccccc3)c(=O)oc12,inactive,4.66,–
COc1ccccc1NC(=O)CCc1nnc2ccc(N3CCC4(CC3)OCCO4)nn12,2.06 µM (active),-20.4,–
Cc1ccccc1C(=O)Nc1cccc(-c2ccc3nncn3n2)c1,inactive,10.3,–
CCOc1ccc(CNC2CCCCCCC2)cc1OC,inactive,-6.56,–
CCN(CC)CCCNC(=O)c1cn(CC)c2cc(N3CCN(C(=O)c4ccco4)CC3)c(F)cc2c1=O,inactive,3.82,–
Cc1cc(=O)[nH]c(SCC(=O)Nc2nc3c(s2)CCCC3)n1,inactive,12.9,–
CC(=O)Nc1ccc(S(=O)(=O)Nc2nc3ccc(C)cc3s2)cc1,inactive,6.47,–
Cc1ccc(C)c(NS(=O)(=O)c2ccc(-c3ccc(=O)[nH]n3)o2)c1,inactive,-3.63,–
CC(C)(CNC(=O)c1cc([N+](=O)[O-])ccc1N1CCC(Cc2ccccc2)CC1)N1CCOCC1,20.6 µM (active),7.52,–
Cc1ccc(N(C(=O)Cc2cccs2)C(C(=O)NC2CCCCC2)c2ccccn2)cc1C (stereo not given),inactive,4.06,–
Oc1[nH]c2ccccc2c1N=Nc1ncnc2c1oc1ccccc12,inactive,8.73,–
Cn1c(=O)c2c(nc(NCCCO)n2C/C=C/c2ccccc2)n(C)c1=O,9.2 µM (active),-27.3,–
CC(=O)C1=C(O)C(=O)N(CCO)C1c1ccccc1 (stereo not given),inactive,1.42,–
CCC(=O)N(c1ccc(C(=O)O)cc1)c1nc(-c2ccc(OC)cc2)c(C)s1,inactive,-9.44,–
COc1ccccc1CNCc1cc(OC)c(OC)cc1OC,inactive,-2.42,–
COc1ccc(N2CCN(C(=O)CSc3nc4ccccc4c(=O)[nH]3)CC2)cc1,inactive,-2.61,–
CCCOc1ccc(N2C(=O)CC(N3CCOCC3)C2=O)cc1 (stereo not given),inactive,5.36,–

SMILES,Potency,cell number change [%],"lipid storage change, negative = inhibition"
CCCCC(=O)NC(c1ccc(C(C)C)cc1)c1ccc2cccnc2c1O (stereo not given),18.4 µM (active),-28.4,–
CS(=O)(=O)N(CC(=O)N1CCc2ccccc2C1)Cc1ccc(F)cc1,0.13 µM (active),-12.3,–
CC1=C(C(=O)NC2CCCc3c2cnn3-c2cc(F)cc(F)c2)OCCO1 (stereo not given),inactive,4.32,–
CCCCc1ccc(NC(=O)CSc2nc(=O)n(CCCN3CCOCC3)c3c2CCC3)cc1,inactive,12.5,–
Cc1ccc(C)c(N(CC(=O)NC2CCCCC2)C(=O)c2csnn2)c1,inactive,7.08,–
CCC(C)C1NC(=S)N(C2CCCCC2)C1=O (stereo not given),inactive,-20.3,–
CCc1ccccc1Nc1nc(N)nc(COC(=O)CCS(=O)(=O)c2ccccc2)n1,inactive,–,–
CN(C)CCCNC(=O)C1CCNCC1,inactive,-14.6,–
O=C(NCC(c1ccccc1)N1CCCC1)C1CCN(C(=O)Nc2ccccc2)CC1 (stereo not given),inactive,-22,–
CCOC(=O)N1CCN(c2ncc(C(F)(F)F)cc2Cl)CC1,inactive,23.9,–
Cc1ccc(OCC(=O)Nc2ccccc2C(=O)N2CCCCC2)cc1,inactive,24.3,–
COc1cc(/C=C2/SC(=S)N(CCC(=O)Nc3ccccc3)C2=O)cc(OC)c1OC,1.84 µM (active),–,–
Cc1cc(C)cc(NC(=O)CSc2nc3ccccc3nc2N2CCCCC2)c1,inactive,10.1,–
Cc1nc2nc[nH]n2c(=O)c1CCOC(=O)c1c(F)cccc1F,inactive,-14,–
Cc1ccc(NC(=S)N2CCC(N(C)CC3CCCO3)CC2)cc1C (stereo not given),inactive,5.03,–
C=CCn1c(SCc2nc3sc(C(=O)O)c(C)c3c(=O)[nH]2)nnc1-c1ccccc1,inactive,-15.1,–
S=c1[nH]nc(-c2cccs2)n1/N=C/c1cn(-c2ccccc2)nc1-c1ccccc1,inactive,-2.97,–
O=S(=O)(Nc1cccc(-n2cnnn2)c1)c1cc(Br)ccc1Br,20.6 µM (active),-10.7,–
COc1ccc(N(CC(=O)NCc2ccc3c(c2)OCO3)C(=O)c2csnn2)cc1,1.16 µM (active),-14.1,–
Cc1ccc(S(=O)(=O)N(CC(=O)NC2CC2)c2ccc(C)c(Cl)c2)cc1,inactive,–,–
O=S(=O)(Nc1ccc(Br)cc1)c1cccc(NC(=S)NCCN2CCOCC2)c1,inactive,13,–
Cc1ccc(S(=O)(=O)Nc2c(O)c3ccccc3oc2=O)cc1C,inactive,6.35,–
CCN(CC)CCCN1C(=O)C2C(C(=O)Nc3ccc(C(C)C)cc3)C3C=CC2(O3)C1C(=O)NC1CCCCC1 (stereo not given),16.4 µM (active),8.06,–

# Reference: PubChem BioAssay AID2685 (National Center for Advancing Translational Sciences (NCATS), 2010)
